AI-2 QS modul – Vibrio harveyi AI-2 quorum sensing modulation | Vibrio harveyi JMH597 AI-2 luminescence/OD600 ratio, 9 h; active compounds read low; strain lacks LuxN and CqsS sensors; 0 = neutral-control median | activity change, % at 7.5 µM | 300,000 tested, 0.4% active; in the data active = activity change below about -75%, passing the limit was not always enough; inconclusive = no clear call, values can overlap the other calls;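 note: luminescence divided by OD600 gain over 9 h not by final OD600 alone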
C2C12 statin – suppression of simvastatin myotoxicity. rescue of ATP level, % at 7.49 µM. AID 602340. 330,000 tested, 0.78% active. C2C12 myotubes + simvastatin, ATP luminescence, 48 h; scaled: DMSO 0, geranylgeraniol control 100;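 active = mean ATP rescue above about 67%, or every replicate alone reaching that limit, limit read from the data, passing the limit was not always enough; inconclusive = no clear call, values can overlap the other calls; inactive = mean under the limit and some replicate under it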;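 note: myotubes were challenged with 10 µM simvastatin during compound exposure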
PGC1a acetyl inh – modulators of PGC1a acetylation | U2OS PGC1a acetylation, AlphaScreen anti-acetyl-lysine; with virally co-expressed GCN5 acetyltransferase | inhibition, % at 15.6 µM | 350,000 tested, 0.17% active | AID 651687;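 active = every replicate shows inhibition of at least 40%; inconclusive = mean inhibition at least 40% but some replicate below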;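 note: 0% = neutral control wells and 100% = positive control wells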
HIF activator – HIF pathway transcriptional activation; U2OS HRE-luciferase reporter, luminescence; normalized: DMSO 0%, desferrioxamine 100%; activation, % at 7.5 µM (by protocol); 300,000 tested, 0.32% active; AID 1910;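 active = mean activation of at least 10% of the iron chelator positive control signal, with at least half of replicates also reaching 10%; inconclusive = mean and replicate majority disagree about reaching 10%; inactive = mean and most replicates under 10%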
Rce1 inh – yeast Ras-converting enzyme inhibition; Q03530; yeast membranes, quenched prenylated peptide cleavage fluorescence; calls only; 290,000 tested, 0.27% active;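 active = fall in fluorescence gain of 50% or more versus controls, with final raw signal at or below 3038400; inconclusive = same 50% fall but final raw signal above 3038400; inactive = fall in fluorescence gain under 50%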;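 note: plate controls were neutral control wells for no effect and wells lacking membranes for full effect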
Target sequence (Q03530 whole entry, looked up): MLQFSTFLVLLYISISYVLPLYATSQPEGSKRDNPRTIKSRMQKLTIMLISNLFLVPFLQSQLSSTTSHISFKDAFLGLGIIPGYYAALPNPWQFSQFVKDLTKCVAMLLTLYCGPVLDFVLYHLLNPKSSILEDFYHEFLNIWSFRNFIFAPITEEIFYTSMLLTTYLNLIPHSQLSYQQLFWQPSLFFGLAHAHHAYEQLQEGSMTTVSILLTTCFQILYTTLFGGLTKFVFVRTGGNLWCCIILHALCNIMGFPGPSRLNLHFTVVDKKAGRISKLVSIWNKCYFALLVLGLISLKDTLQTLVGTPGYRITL
The depositor's hits bear a star; i = inactive; ? = inconclusive; . = no result shown; + = active, no number. In the library only some 1.3% were active in any assay of this set; here they are far more common.

SMILES	AI-2 QS modul	C2C12 statin	PGC1a acetyl inh	HIF activator	Rce1 inh
COC(=O)c1ccc(OC)c(OC2CCCC2)c1	18	5	89*	0	.
C[C@H]1CN([C@@H](C)CO)C(=O)Cc2cc(NC(=O)CCN3CCOCC3)ccc2O[C@H]1CN(C)Cc1ccc(-c2ccccc2)cc1	.	-17	5	.	.
COc1ccccc1NC(c1cccnc1)c1ccc2cccnc2c1O (configuration not stated)	20	7	15	12*	i
C[C@@H]1CN([C@@H](C)CO)C(=O)c2cc(/C=C/c3ccccc3)cnc2O[C@@H]1CN(C)C(=O)NC1CCCCC1	.	-12	9	.	.
O=C(N/N=C/c1c(O)ccc2ccccc12)Nc1ccccc1	-2	.	.	0	i
O=C(NC1CCCCC1)C(c1ccc2ncccc2c1)N(Cc1ccc2c(c1)OCO2)C(=O)c1ccc2c(c1)OCCO2 (configuration not stated)	6	6	96*	0	i
COc1ccccc1N(CC(=O)N/N=C/c1ccc(SC)cc1)S(C)(=O)=O	15	.	.	0	i
COc1ccc(/C=N/NC(=O)c2ccccc2O)cc1CSc1ccccn1	12	.	.	197*	i
CCOC(=O)Cn1c(=O)c2c(nc3n2CCCN3Cc2ccccc2)n(C)c1=O	17	-4	-9	-1	i
CO[C@H]1CN(C)C(=O)c2cc(NS(C)(=O)=O)ccc2OC[C@H](C)NC[C@H]1C	.	.	-4	.	.
COc1ccc(-n2c(N)c(C(=O)NCc3ccco3)c3nc4ccccc4nc32)c(OC)c1	12	-2	.	0	+
NC(=S)N/N=C/c1ccc(-c2ccccc2)o1	?	.	5	1	i
CCOC(=O)C(C)n1cnc2c(nnn2-c2ccc(C)cc2)c1=O (configuration not stated)	35	4	67*	1	i
CC(=O)Nc1ccc2c(c1)C(=O)N(C)[C@H]1CC[C@H](CC(=O)N3CCc4ccccc4C3)O[C@H]1CO2	.	-4	4	.	.
COc1ccc(Nc2cc(C)nc(NCc3ccccc3)n2)cc1	-52	.	-8	0	i
COc1ccc2c(c1)C1NC(=S)NC(C)(O2)C1C(=O)Nc1ccc(Cl)cc1 (configuration not stated)	19	.	.	0	i
CCC1(C)Cc2c(sc3nc(NN)n(C)c(=O)c23)CO1 (configuration not stated)	23	144*	-10	0	i
CC1(C)CCC(=O)N2CC[C@H]3c4cc5ccccc5nc4C[C@@H]1[C@H]32	.	99*	11	.	.
Cc1cccn2c(=O)c3cc(C(=O)NCCC4=CCCCC4)n(C)c3nc12	23	127*	-1	0	i
CNC(=O)C[C@H]1CC[C@@H]2[C@H](COc3ccc(NC(=O)c4cccs4)cc3C(=O)N2C)O1	.	-5	11	.	.
Cc1nc(C)c(C(=O)C2=C(O)C(=O)N(CCCn3ccnc3)C2c2ccc(Cl)cc2)s1 (configuration not stated)	2	128*	14	0	i
O=C(C[C@@H]1C=C[C@@H](NC(=O)c2ccncc2)[C@H](CO)O1)Nc1ccccc1	.	.	5	.	.
O=C(O)C[C@H]1C[C@@H]2c3cc(NC(=O)c4cccnc4)ccc3O[C@@H]2[C@H](CO)O1	.	7	9	.	.
COc1ccc(CCNC(=O)c2cc(-c3ccco3)on2)cc1OC	12	.	-87	17*	i
CCOC(=O)CN1C(=N)N(c2nc(NC(C)C)nc(OC)n2)CC1=O	1	-11	?	-1	i
SMILES	AI-2 QS modul	C2C12 statin	PGC1a acetyl inh	HIF activator	Rce1 inh
CC(C)(C)OC(=O)NCCCCCNC(=O)c1[nH]cnc1C(=O)N[C@@H](Cc1ccccc1)C(=O)OCc1ccccc1	-1	132*	-10	0	i
CN(CC(=O)Nc1ccccc1Oc1ccccc1)Cc1ccccc1F	11	-2	.	129*	i
CCCC(=O)N1CCC2(CC1)CN(Cc1cccnc1)[C@@H](CO)c1[nH]c3cc(OC)ccc3c12	.	.	8	.	.
Cc1ccc(NC(=O)CN(C)CC(=O)Nc2c(C)cccc2C)c(Br)c1	23	97*	-12	2	i
COc1ccc(-c2cc(=O)oc3cc(OC(C)C(=O)NCCCn4ccnc4)ccc23)cc1 (configuration not stated)	22	-1	-15	0	i
CCOC(=O)[C@@H]1[C@H]2COc3ccc(Br)cc3[C@@H]2N2C(=O)N(c3cccc(Cl)c3)C(=O)[C@]12C	24	-12	-7	-1	+
S=C(NCc1ccc(Cl)cc1)Nc1ccccc1	-63	129*	21	1	i
COc1ccc(N=C2S/C(=C\c3cc(C)n(C)c3C)C(=O)N2CC(C)C)cc1	15	156*	-10	-1	i
CCSc1sccc1C1C(C#N)=C(N)N(c2cccnc2)C2=C1C(=O)CC(C)(C)C2 (configuration not stated)	7	77*	-6	0	i
CCNc1c([N+](=O)[O-])c(=O)n(CC)c2ccccc12	17	.	0	0	i
C[C@@H]1CN([C@@H](C)CO)C(=O)c2cc(NS(=O)(=O)c3ccc(Cl)cc3)ccc2O[C@@H](C)CCCCO[C@H]1CN(C)C(=O)Nc1cccc2ccccc12	.	53	-20	.	.
Cc1cc(C)n(C(=O)c2ccc([N+](=O)[O-])cc2N)n1	34	0	44*	0	i
C[C@H]1CN([C@@H](C)CO)C(=O)Cc2cc(NC(=O)c3ccncc3)ccc2O[C@H]1CN(C)Cc1ccc(-c2ccccc2)cc1	.	-81	-8	.	.
Fc1ccccc1-c1ccc(/C=N/Nc2nc3ccccc3[nH]2)o1	32	.	.	2	i
CNC[C@@H]1Oc2ccc(NC(=O)CCCN(C)C)cc2CC(=O)N([C@H](C)CO)C[C@H]1C	.	.	6	.	.
Cc1nc(C)c(C(=O)N/N=C/c2cc(Br)ccc2O)s1	36	20	31	29*	i
NS(=O)(=O)c1ccc(Nc2c([N+](=O)[O-])cncc2[N+](=O)[O-])cc1	-93*	-9	-6	-1	i
CC(=O)N(C)C[C@@H]1Oc2cc(C#Cc3cccc(F)c3)ccc2S(=O)(=O)N([C@H](C)CO)C[C@H]1C	.	10	.	.	.
CN1C(=O)c2cc(NC(=O)Cc3cccs3)ccc2OC[C@H]2O[C@@H](CC(=O)NCc3ccc(-c4ccccc4)cc3)CC[C@H]21	.	72*	-3	.	.
CNC(=O)Cn1ncc2c(C)n(Cc3ccc(C)cc3)c(C)c2c1=O	24	120*	0	0	i
CC(=O)c1cccc(NC(=O)CN(c2cccc(F)c2)S(C)(=O)=O)c1	6	111*	0	.	i
C[C@@H]1CN([C@H](C)CO)S(=O)(=O)c2ccc(C3=CCCC3)cc2O[C@@H]1CN(C)Cc1ccccc1F	.	-85	-5	.	.
C=C(C)Cn1c(CCCNC(=O)C(C)(C)C)nc2ccccc21	8	154*	-29	0	i
CCc1ccc(NC(=O)CN(c2cccc(C)c2)S(C)(=O)=O)cc1	11	100*	2	0	i

Bioassay records deposited in PubChem by Broad Institute.
